Screening data from PubChem BioAssay.
Rows were chosen to be rich in hits. Some 1.1% of all compounds tested hit in one or more screens of this group.
BCR signal inh – qHTS Assay to Find Inhibitors of Chronic Active B-Cell Receptor Signaling. actives 0.05% (n = 340,000). AID 493014, 2011. ABC-DLBCL IkBa-CBG/CBR reporter, luminescence ratio, 4 h. Potency, µM (doses to about 46.1 µM), without a hit: top-dose activity change, negative = inhibition, usual class: inhibitors; active means well fitted inhibition curve with a large enough effect in the signal ratio, with a control signal flat, not every such curve was filed as active; inconclusive means small, poorly fitted or top-dose-only effect, or effect the other way, or a change in a side signal; the % refers to the signal ratio;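 further: plate controls were basal doxycycline-induced cells for no effect and cells given 10 µM MG132 for full effect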
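Concentration-response series (up to 46 uM) were applied to TMD8 dual-reporter cells for 4 h at 37C with doxycycline. Green/red ratio, after filter-overlap correction, defined %Activity; red signal alone was normalised to basal cells and zero luminescence.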
Anesthetic bind – qHTS Assay for Identification of Novel General Anesthetics; Ferritin light chain (Equus caballus), P02791; apoferritin/1-aminoanthracene competitive binding, fluorescence; Potency, µM (titrated, usually from 77.5 µM), without a hit: at the top dose activity change, negative = displacement, actives largely listed as inhibitors; actives 0.074% (n = 350,000); further: on the % scale 0 is the no-effect control and ±100 the full control effect; nearly all actives have a fitted effect of over 20% in size
Target sequence (P02791 2-175 limits assumed): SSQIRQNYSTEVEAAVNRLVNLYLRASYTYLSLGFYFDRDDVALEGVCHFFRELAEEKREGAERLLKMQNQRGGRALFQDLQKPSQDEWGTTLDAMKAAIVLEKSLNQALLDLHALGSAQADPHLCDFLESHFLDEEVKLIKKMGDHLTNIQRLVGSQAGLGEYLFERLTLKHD
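10 uM apoferritin + 50% sat. 1-AMA, PBS; cpd 10 min RT; Ex380/Em535 endpoint; normalized to free probe vs complex; 4-param Hill fit; propofol titration as pos. ctrl.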
ALOX12 inh – Primary qHTS assay for inhibitors of human arachidonate 12S-lipoxygenase (ALOX12): Round 2; Polyunsaturated fatty acid lipoxygenase ALOX12 (Homo sapiens), P18054; purified 12hLO, xylenol orange hydroperoxide absorbance; Potency, µM (series often up to 108 µM), inactives show at the highest dose activity change, negative = inhibition, hits mostly inhibitors; actives 1.1% (n = 580,000); AID 1671190, 2021; further: on the % scale 0 is the no-effect control and ±100 the full control effect
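Purified human 12hLO at 150 nM in 25 mM Hepes, 0.01% Triton X-100, pH 7.0, preincubated 15 min at room temperature with compound. Reaction started with 40 uM arachidonic acid, 30 min at room temperature. Hydroperoxide measured by Fe-xylenol orange, 573/405 nm absorbance ratio.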
Glioma ERSR ind – qHTS for Inducers of the Endoplasmic Reticulum Stress Response (ERSR) in Human Glioma: qHTS; actives 0.02% (n = 420,000); U87-MG GRP78 promoter luciferase reporter, 16 h; Potency, µM, without a hit: at the top dose activation, usual class: activators; further: series mostly up to about 76 µM; % of control where 0% means no effect; nearly all actives have a fitted effect of over 35% in size
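Stably transfected U87-MG glioma cells carrying a GRP78-based luciferase sensor; 16 h compound incubation. Luminescence end-point read 10 min after Bright-Glo addition at room temperature.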
* = called active by the depositor; i = inactive; ? = inconclusive; nt = not tested or not shown; [ ] = another dose, or the depositor's remark. Unless noted, the call rests on the fitted dose curve; in most records, active means well fitted curve in the direction sought with a large enough effect; inconclusive means small, poorly fitted or top-dose-only effect, or another doubt; inactive means no such curve, though single readings can be large; an effect the other way counts as inactive or inconclusive. Potency means the concentration at half of the fitted maximal effect.

SMILES	BCR signal inh	Anesthetic bind	ALOX12 inh	Glioma ERSR ind
N#C/C(=C\c1cccs1)C(=O)c1ccccc1Cl	?	5.0%	?	-15.1%
O=C(NCC12CCCC=C1N(Cc1ccccc1)C(=O)CC2)C1CCC1 (configuration not stated)	nt	nt	-14.2%	nt
COCCN(CCOC)Cc1cc(=O)oc2cc(OC)ccc12	nt	nt	?	2.9%
Brc1ccc(CSc2nc3ccccc3s2)cc1	nt	nt	-0.7%	nt
O=c1[nH]c(/C=C\c2cccs2)nc(O)c1[N+](=O)[O-]	-2.9%	-8.0%	22.4µM*	-6.4%
COc1ccc(C)cc1C(C)NC(=O)c1ccc2c(c1)OCO2 (configuration not stated)	nt	nt	12.3%	nt
C=CCN1C(c2cccc(C(F)(F)F)c2)=CS/C1=C(\C#N)c1nnc(N2CCOCC2)n1-c1ccccc1	nt	nt	-6.5%	-6.7%
CN1CCN(C2CN(Cc3cn(Cc4ccc(Cl)cc4)nn3)S(=O)(=O)C2)CC1 (configuration not stated)	nt	nt	28.2µM*	nt
Cc1cc(C)c(CNC(=O)c2cc(-c3ccccc3C)cc3c2OCCN3C)c(=O)[nH]1	nt	nt	112µM*	nt
CNc1nc(-c2ccccc2)[n+](-c2ccc(C)cc2)s1	?	-1.6%	7.08µM*	-4.4%
O=C(OCC1CC1)c1ccc(-c2ccccc2)cc1	nt	nt	-1.3%	nt
O=C(c1ccc(Cl)cc1)N1CC2(CCCN(Cc3ccc(Cl)cc3)C2)Cc2ccccc21 (configuration not stated)	nt	nt	3.55µM*	nt
CCOC(=O)c1ccc(NC(=O)c2c(NC(=O)CCC(=O)O)sc3c2CCCCC3)cc1	?	?	20µM*	-1.8%
O=C(CS(=O)c1ccccc1[N+](=O)[O-])Oc1ccc(Br)cc1 (configuration not stated)	5.3%	?	-14.0%	-8.0%
CN1CCN(c2cc(C(=O)O)c3cc(NC(=O)c4ccc(Cl)cc4)ccc3n2)CC1	nt	nt	-81.5%	nt
N#Cc1ccc(NC(=O)CNc2cc(S(=O)(=O)N3CCCCC3)ccc2N2CCCCC2)cc1	nt	nt	15.8µM*	nt
CCOC(=O)C1=C(C)OC(=Cc2ccccc2)C1=O	nt	nt	-23.7%	-4.0%
COc1cccc(/C=C/C(=O)c2c(C)nn3c4ccccc4n(C)c23)c1OC(C)C	nt	nt	-27.8%	nt
CC1CCN(C(=O)C(=O)N2CCN(c3nc(-c4ccco4)c4c(c3C#N)CC(C)(C)OC4)CC2)CC1	nt	nt	14.1µM*	nt
O=C(NCc1ccc(Cl)cc1)[C@@H]1Cc2nc[nH]c2CN1C(=O)NC1CCCCC1	nt	nt	7.6%[176 µM]	nt
CCCc1n[nH]c(=S)n1Cc1ccco1	?	15.8%	-7.6%	-4.0%
CCOc1ccc2c(c1)cc(C(=O)Nc1ccc(OC)cc1)n2C	nt	nt	1.9%	nt
O=C(COc1ccccc1)OCc1cc(=O)n2nc(C3CC3)sc2n1	nt	?	-1.0%	-2.8%
O=C(c1ccccc1)N(CCCl)C(=O)N(CCCl)C(=O)c1ccccc1	nt	nt	10µM*	-5.4%
CCOC(=O)c1oc2cc(OCC(=O)c3ccccc3)ccc2c(=O)c1-c1ccc2c(c1)OCCO2	nt	nt	5.9%	nt
SMILES	BCR signal inh	Anesthetic bind	ALOX12 inh	Glioma ERSR ind
O=[N+]([O-])c1ccc(N/N=C/c2ccc[nH]2)cc1	?	?	35.5µM*	9.6%
O=C(c1cccc(Cl)c1)N1CCC(c2nn(-c3ccccc3)c(=O)[nH]2)CC1	nt	nt	-13.1%	nt
O=C(Nc1ccccc1F)c1ccc(Cn2nc(N3CCN(c4ccccc4)CC3)ccc2=O)o1	nt	-12.0%	44.7µM*	-2.0%
COc1cccc(NC(=S)NC(Cc2ccccc2)c2ccccc2)c1 (configuration not stated)	nt	nt	39.8µM*	-3.1%
O=C(c1ccc(F)cc1)N1CCC(c2nn(-c3ccc(F)cc3)c(=O)[nH]2)CC1	nt	nt	20.5%	nt
NC(CSC(c1ccccc1)(c1ccccc1)c1ccc2c(c1)OCO2)C(=O)O (configuration not stated)	nt	nt	12.6µM*	-0.1%
CCN1CCN(c2cc(C)c3cc(NC(=O)c4ccncc4)ccc3n2)CC1	-0.3%	-4.1%	3.5%	-2.6%
CC(=O)N1CCN(CC(O)COc2ccc(Br)cc2)CC1 (configuration not stated)	-0.5%	7.2%	0.355µM*	-3.3%
CCOC(=O)c1cc(-c2csc(Nc3c(C)cc(C)cc3C)n2)on1	-18.0%	-18.4%	20µM*	-12.4%
c1coc(-c2cnc3ccccc3n2)c1	nt	nt	39.8µM*	-3.3%
CN1C(=O)CSc2ccc(NC(=O)NCCC3=CCCCC3)cc21	?	22.4µM*	-20.9%	-1.4%
CCN=C1S/C(=C\c2ccc(-c3cccc(C(=O)O)c3)o2)C(=O)N1CC	?	-1.6%	nt	-0.3%
O=C1NC(=O)/C(=C\c2ccc(N3CCOCC3)o2)N1	3.8%	-4.6%	20µM*	-1.7%
COc1ccc(C(=O)/C=C(\N)C(F)(F)F)c(O)c1	-0.1%	-13.6%	39.8µM*	-3.3%
COc1cccc(C(=O)N2CCC3(CC2)NC(=O)N(c2ccccc2)N3)c1	nt	nt	6.31µM*	nt
Clc1ccc(N/N=C/c2ccccc2)cc1Cl	nt	nt	2.24µM*	nt
CCN1/C(=C2\SC(=S)N(Cc3ccccc3)C2=O)Sc2ccccc21	0.6%	-7.5%	-20.9%	-3.6%
Cc1cccc(NC(=O)C(C#N)C(=O)CCc2ccccc2)c1 (configuration not stated)	nt	nt	31.6µM*	nt
COc1ccc(OC)c(S(=O)(=O)NCC(c2ccco2)N2CCc3ccccc32)c1 (configuration not stated)	5.0%	nt	39.8µM*	-5.4%
Cc1nc2cccnc2n1CC1CCCN(C(=O)Nc2cccc(C(F)(F)F)c2)C1 (configuration not stated)	nt	nt	50.6%	nt
C/C(CCc1oc2ccc(Br)cc2c1-c1ccc(C)o1)=N\O	nt	nt	11.2µM*	nt
COc1ccc(CNC(=S)N/N=C/c2ccc(OC)c(OC)c2)cc1	?	60.7%	140.4%	2.9%
N#Cc1ccc(COC(=O)c2ccc(N3CCOCC3)nc2)cc1	nt	nt	1.2%	nt
CCN1CCN(c2cc(C(=O)O)c3cc(NC(=O)C(C)C)ccc3n2)CC1	nt	nt	15.8µM*	nt
CCC(=O)OC1(C)C(=O)C2=COC(c3ccc(OC)cc3)=CC2=C(Br)C1=O (configuration not stated)	?	-19.2%	50.1µM*	-0.9%
SMILES	BCR signal inh	Anesthetic bind	ALOX12 inh	Glioma ERSR ind
S=C1NC[C@H](Cc2ccccc2)N1CC1CCN(CCCC2CCCC2)CC1	nt	nt	-17.8%	-0.5%
Oc1ccc2ccccc2c1CN1CCOCC1	24.5%	-3.5%	7.08µM*	-2.5%
Cc1ccc(NC(=O)CN2C(=O)N/C(=C/c3cc(C)n(-c4cccc(C(=O)O)c4)c3C)C2=O)cc1	0.2%	-14.2%	17.8µM*	1.2%
COc1ccc(CN2CCc3nc(C(C)C)nc(-c4ccc(O)cc4)c3CC2)cc1	nt	nt	-27.8%	nt
CCc1c(C)sc(NC(=O)CSc2ccccc2)c1C#N	nt	nt	-6.4%	nt
N#CCCN1CCN(c2cc(C(=O)O)c3cc(NC(=O)C4CCCC4)ccc3n2)CC1	nt	nt	-83.6%	nt
CN(c1cccc(NC(=O)Nc2cccc(Cl)c2)c1)S(C)(=O)=O	10.6%	-23.6%	?	-5.8%
CCn1nccc1C(=O)N1CC(Oc2ccccc2-c2nc(CCOC)no2)C1	nt	nt	48.1%	nt
COc1cn(CC(=O)Nc2ccc(C(F)(F)F)cc2)c(CN2CCN(C(C)=O)CC2)cc1=O	nt	nt	37.3%	nt
CSc1nc(Nc2ccc(Cl)cc2)c(C#N)c(=O)[nH]1	?	-8.0%	6.31µM*	-2.8%
CN1CCC(NC(=O)c2ccc3c(c2)n(Cc2ccc(F)cc2)c(=O)c2ccnn23)CC1	nt	nt	20µM*	nt
